In assay [1] the test system is Wnt5a (protein binding on small-molecule microarray). The assay is described as follows: Wnt5a binders on small-molecule microarray, primary screen, biophysical, 635/667 nm fluorescence (AID 1142).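 Also: fluorescence read at 667 nm with signal to noise per printed feature.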 The following applies: 635 nm fluorescence, higher = more signal.
Assay [2] in a line: cell viability in Huh7 cells, primary screen, cytotoxicity control for HCV replication inhibitor project, CellTiter-Glo luminescence, basal, 48 h (AID 1143).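 Also: Huh7 hepatoma cells carrying a hepatitis C replication reporter with no stimulus; test concentration not given here.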 The following applies: Huh7 HCV replicon, higher = more signal, called active from +8 up or from −8 down. In general terms: In ATP-based viability assays light output follows the ATP content of the culture.
Assay [3] can be described thus: P. aeruginosa biofilm formation inhibitors, primary screen, PAO1 strain, BacTiter-Glo luminescence, LB-PBS (AID 1144). The following applies: 12 h, higher = more signal.
A short description of assay [4]: CREB reporter modulators without forskolin, primary screen, cell-based, PC12, CRE-LacZ reporter, unstimulated (AID 1145). The following applies: no forskolin, luminescence, 4.5 h, higher = more signal, called active from +8 up or from −8 down.
The nature of assay [5]: CREB reporter modulators under forskolin, primary screen, cell-based, PC12, CRE-LacZ reporter, forskolin-stimulated (AID 1146).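 Also: PC12 cells with 6xCRE LacZ reporter stimulated by forskolin 10 µM; beta-galactosidase reporter signal reflecting CREB driven transcription.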 The settings on record: luminescence, 4.5 h, higher = more signal, called active from +8 up or from −8 down.
The target of assay [6] is Streptavidin (Streptomyces avidinii) (UniProt P22629). The assay is described as follows: streptavidin binders on small-molecule microarray, primary screen, artefact control for SMM compound annotation, biophysical, 635/667 nm fluorescence (AID 1147).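 Also: signal reflects streptavidin binding to arrayed compounds as a control protein.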 The following applies: streptavidin binding, higher = more signal.
Assay [7] is described as follows: small-molecule binders of probe aInhba, primary screen, biochemical, small-molecule microarray, 635/667 nm fluorescence (AID 1148).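 Also: score merges 667nm spot fluorescence with signal-to-noise for antibody binding to printed compounds.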 The settings on record: higher = more signal.
Assay [8] concerns the target Torsin-1A (Homo sapiens) (UniProt O14656). The assay is described as follows: torsin A binders from cell lysate, primary screen, small-molecule microarray, wild-type, 635/667 nm (AID 1149). The settings on record: COS7 hTOR1A-WT lysate, 635 nm fluorescence, higher = more signal.
Assay [9] has the same target. The assay is described as follows: small-molecule binders of mutant TOR1A in lysate, primary screen, cell lysate, small-molecule microarray, COS7 lysate, 635/667 nm fluorescence (AID 1150).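 Also: score pools 667 nm emission and signal to noise measuring lysate protein binding.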 The following applies: COS7 hTOR1A mutant lysate, 635 nm fluorescence, higher = more signal.
Assay [10] deals with Sonic hedgehog protein (Shh). The assay is described as follows: small-molecule binders of Shh protein, primary screen, biochemical, small-molecule microarray, 635/667 nm fluorescence (AID 1151).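 Also: Shh protein binding to compounds spotted on small-molecule microarray slides; score combines spot fluorescence intensity with signal-to-noise across triplicate slides.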 The settings on record: small-molecule microarray binding, 635 nm fluorescence; higher = more signal.

Activity calls are given as the source filed them. Unless noted, no rule for the calls is given here.

Chain of Torsin-1A (Homo sapiens) (O14656 whole entry, looked up): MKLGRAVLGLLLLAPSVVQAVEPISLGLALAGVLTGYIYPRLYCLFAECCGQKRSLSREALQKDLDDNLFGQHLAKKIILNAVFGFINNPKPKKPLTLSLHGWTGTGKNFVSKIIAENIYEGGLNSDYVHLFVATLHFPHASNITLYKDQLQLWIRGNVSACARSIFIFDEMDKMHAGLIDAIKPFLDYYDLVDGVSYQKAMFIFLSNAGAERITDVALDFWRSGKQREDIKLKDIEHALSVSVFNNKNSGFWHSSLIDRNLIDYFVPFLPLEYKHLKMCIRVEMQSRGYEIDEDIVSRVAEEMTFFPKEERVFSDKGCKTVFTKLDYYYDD
Chain of Streptavidin (Streptomyces avidinii) (P22629 whole entry, looked up): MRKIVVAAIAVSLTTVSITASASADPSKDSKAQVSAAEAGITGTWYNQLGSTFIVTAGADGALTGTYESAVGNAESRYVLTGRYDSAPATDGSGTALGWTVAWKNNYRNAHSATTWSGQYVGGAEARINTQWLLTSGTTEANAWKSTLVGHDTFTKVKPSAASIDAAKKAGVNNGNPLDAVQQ

Take `COc1cccc(C[C@H]2C[C@@H](CO[Si](C(C)C)(C(C)C)C(C)C)N3C(=O)[C@]4(C(C)=O)O[C@]23[C@H]2C(=O)N(C)C(=O)[C@H]24)c1`: the composite z-score in assay [1] is 0.205; in assay [6], 0.636; in assay [7], -0.008; in [8] it was 0.0282; in assay [9], 0.611; in [10] it was 1.09. The z-score in [2] is -4.4 (inactive); in [3], 0.0793 (inactive); in assay [4] it was 1.62 (inactive); in assay [5], 0.325 (inactive).
For `CCOC(=O)C[C@H]1[C@H](OC(=O)c2ccc(C(=O)c3ccccc3)cc2)[C@@H](NC(=O)C2CCCCC2)c2cc(OCCCO)ccc2N1C(=O)Cc1ccc(OC)cc1`, the composite z-score in [1] turned out to be 0.354; in assay [6], 0.519; in assay [7] it was 0.0497; in assay [8], 0.192; in assay [9], 1.24; in assay [10], 0.761. The z-score in assay [2] is -0.281 (inactive); in assay [3], 0.193 (inactive); in assay [4], 1.24 (inactive); in [5] it was -0.0721 (inactive).
For `COc1ccc(C#Cc2ccc3c(c2)[C@]2(C(=O)N3)[C@H](C(=O)O)[C@H]3C(=O)O[C@H](c4ccccc4)[C@H](c4ccccc4)N3[C@@H]2c2ccc(OCCO)cc2)cc1`, the composite z-score was 0.356 in [1]; 1.59 in assay [6]; 0.399 in [7]; -0.0331 in [8]; 0.739 in [9]; 1.3 in [10]. The z-score was -0.969 (inactive) in assay [2], -0.859 (inactive) in assay [3], 0.272 (inactive) in assay [4] and 0.408 (inactive) in assay [5].
As to `CC(C)CCC[C@@H](C)[C@H]1CC[C@@]2(C)C3=C(CC[C@]12C)[C@@]1(C)CC[C@H](OC(=O)c2ccc(N)cc2)C(C)(C)C1CC3` (stereo not given in full), the composite z-score in assay [1] was 0.279; in assay [6], 0.143; in [7] it was -0.208; in assay [8], 0.315; in assay [9], 0.273; in assay [10] it was 0.49. Also, the z-score in assay [2] is -0.793 (inactive); in [3] it was -0.593 (inactive); in assay [4] it was 1.39 (inactive); in assay [5] it was -0.391 (inactive).
Take `C[N+](C)(C)CCCC[C@@H]1NC(=O)[C@@H]2C[C@H](C(=O)NCCCCCNC(=O)CS)[C@H](c3cccc(OCCO)c3)N2C1=O`: the composite z-score in assay [1] was 0.623; in assay [6], 0.0879; in assay [7], 0.0636; in [8] it was 0.628; in assay [9], 0.186; in assay [10] it was 1.38. The z-score in assay [2] is -0.192 (inactive); in [3], 0.152 (inactive); in [4], 0.688 (inactive); in assay [5], 0.478 (inactive).
As to `CCCC[C@H]1OB(O)C[C@H]2C1=C(COc1ccccc1)Cn1c(=O)n(-c3ccccc3)c(=O)n12`, the composite z-score is 0.0561 in [1]; 0.0395 in assay [6]; -0.104 in assay [7]; 0.418 in [8]; 0.5 in assay [9]; 1.64 in [10]. In addition, the z-score in assay [2] was -0.363 (inactive); in assay [3] it was -0.127 (inactive); in assay [4], -0.141 (inactive); in [5], 0.402 (inactive).
Consider `Cc1cc(C)c(C(O)C2C=CC3C(=O)N(c4ccccc4)C(=O)C3N2Nc2ccccc2)c(C)c1` (stereo not given), for which the composite z-score turned out to be 0.345 in assay [1]; 1.55 in assay [6]; 0.117 in [7]; 0.133 in assay [8]; 0.329 in [9]; 0.234 in assay [10]. Also, the z-score in [2] is 0.326 (inactive); in assay [3], -1.38 (inactive); in [4], -0.329 (inactive); in assay [5], 0.501 (inactive).
Consider `COc1ccccc1CN1C(=O)c2ccccc2[C@@H](C(=O)NCC(C)C)[C@@H]1c1ccc(CO)cc1`, for which the composite z-score was 0.572 in assay [1]; -0.378 in [6]; -0.145 in assay [7]; -0.114 in assay [8]; 0.526 in assay [9]; 0.0072 in [10]. The z-score is -0.922 (inactive) in [2], 0.34 (inactive) in [3], -0.258 (inactive) in [4] and -0.992 (inactive) in [5].
Take `CCCCC(=C=CC[C@H](O)c1cccc(OCCO)c1)C[C@H](O)COCc1ccccc1`: the composite z-score in assay [1] is -0.122; in [6] it was 0.206; in assay [7], -0.101; in [8], 0.139; in assay [9], 0.0056; in assay [10], 0.508. Moreover, the z-score in assay [2] is -1.33 (inactive); in assay [3], -0.295 (inactive); in [4] it was 3.54 (inactive); in assay [5] it was 1.04 (inactive).
In the case of `CC(C)(C)OC(=O)CC[C@@]1(C(=O)N2CCCCC2)N=C(c2ccc(OCCCO)cc2)O[C@@H]1c1ccccc1N=[N+]=[N-]`, the composite z-score amounted to 0.258 in [1]; 2.05 in assay [6]; 0.401 in assay [7]; 0.332 in assay [8]; 0.827 in [9]; 0.292 in [10]. Besides, the z-score in [2] was -2.66 (inactive); in assay [3] it was -0.197 (inactive); in [4] it was 0.227 (inactive); in assay [5] it was -1.62 (inactive).
`O=C(O)[C@]1(CCS(=O)(=O)c2ccccc2)N=C(c2ccc(OCCCO)cc2)O[C@@H]1c1ccccc1`: the composite z-score in assay [1] was 0.235; in [6], -0.0087; in [7], 0.297; in assay [8], -0.0493; in [9], -0.301; in assay [10] it was -0.439. Moreover, the z-score in assay [2] is 0.495 (inactive); in assay [3], 0.869 (inactive); in assay [4], 0.19 (inactive); in [5], -0.534 (inactive).

The values are drawn from PubChem BioAssay.
